Compounds with a hit are over-represented: about 21% of the library has one in this group of screens.
Shiga inhibitor: inhibitors of Shiga toxin in Vero cells | 290,000 compounds, 9.2% hits | inhibition, % at 38.7 µM | AID 2315 | Vero cells, Shiga toxin protein synthesis inhibition reporter; in the data active = inhibition mostly above about 28%, no sharp cut-off; inactive = mostly below about 43%; also: 0% is about no effect
NS1 inh: influenza NS1 inhibition. Potency, µM (series often up to 46.1 µM), for inactives: top-dose activity, positive = more growth. 270,000 compounds, 0.4% hits. AID 2326; calls by dose curve; also: potency is read from the fitted curve at half-maximal effect; actives are rising curves; nearly all actives have a fitted effect of over 50% in size
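Growth recovery, yeast-based: influenza A NS1 expressed in S. cerevisiae causes slow growth, and suppressors are detected by OD600. The parent strain without NS1 is used as positive control.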
CHX counter: counter-screen for Shiga toxin inhibitors: cycloheximide protein synthesis inhibition. max response, %. 300,000 compounds, 12% hits. cell reporter, cycloheximide protein synthesis inhibition counterscreen. AID 2314; in the data active = max response mostly above about 13%, no sharp cut-off; inactive = mostly below about 14%; also: read at 38.3 µM for the half of the compounds with a filed dose; 0% is about no effect
Pf growth 96h: P. falciparum growth inhibition at 96 hours. 320,000 compounds, 6.9% hits. Potency, µM (doses to about 28.7 µM), inactives show at the top dose activity change, negative = inhibition, hits mostly inhibitors. P. falciparum luciferase reporter growth, 96 h; also: potency is read from the fitted curve at half-maximal effect; % is scaled to controls: 0 for no effect and ±100 for the full control effect
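Two-generation exposure (96 h) targets delayed-death phenotype. Reporter parasites carrying integrated firefly luciferase, in red cells at 2% hematocrit and 0.05% parasitemia final, kept at 37 C, 5% CO2; luminescence loss indicates inhibition.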
Pf growth 48h: P. falciparum growth inhibition at 48 hours (one generation); 310,000 compounds, 5.9% hits; AID 504832; Potency, µM (top dose mostly 28.7 µM), for inactives: at the highest dose activity change, negative = inhibition, most hits filed as inhibitors; P. falciparum luciferase growth in erythrocytes, 48 h; also: potency is read from the fitted curve at half-maximal effect; % is scaled to controls: 0 for no effect and ±100 for the full control effect
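First compound was added to culture medium, then infected red cells at 0.1% parasitemia and 2% hematocrit (final). After incubation at 37 C under 5% CO2, luciferase detection reagent was dispensed and light output recorded.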
Sm TGR inh: inhibitors of Schistosoma mansoni thioredoxin glutathione reductase. purified TGR, DTNB reduction, TNB absorbance 405 nm. Potency, µM (titrated, usually from 114 µM), inactives show top-dose activity change, negative = inhibition, hits mostly inhibitors. 360,000 compounds, 3% hits; also: potency is read from the fitted curve at half-maximal effect; % is scaled to controls: 0 for no effect and ±100 for the full control effect; nearly all actives have a fitted effect of over 60% in size
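Kinetic colorimetric format: TGR-catalysed, NADPH-driven DTNB reduction monitored via TNB absorbance. Enzyme dispensed at 20 nM; compound exposure 15 min at room temperature before reaction start.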
Starred values were filed as active, the others as inactive; [ ] = dose if it differs, or a comment. Unless noted, calls follow the shape of the dose curve; as a rule, active = well fitted curve in the direction sought with a large enough effect; inconclusive = small, poorly fitted or top-dose-only effect, or another doubt; inactive = no such curve, though single readings can be large; an effect the other way counts as inactive or inconclusive.

How did CCOC(=O)c1noc2nc(C)n(CC(=O)Nc3cccc(OC)c3)c(=O)c12 do in these assays?
Sm TGR inh: 4%

Results for Oc1ccc(N=Nc2ccc(Br)cc2)c(O)c1 ?
Shiga inhibitor: 84*; NS1 inh: -51%; CHX counter: 48*; Pf growth 96h: 1.9µM*; Pf growth 48h: inconclusive; Sm TGR inh: -9%

Results for CCCCC(=O)Nc1nn(CC)c2nc3c(C)cccc3cc12 ?
Shiga inhibitor: -5; NS1 inh: -6%; CHX counter: -3; Pf growth 96h: inconclusive; Sm TGR inh: -2%

Results for O=C(COC(=O)c1ccccc1NCCO)NCc1cccs1 ?
Pf growth 96h: 23%; Pf growth 48h: 0%; Sm TGR inh: 0%

Results for COc1ccc2c(c1)CCN(C(=O)CCl)C2C1C(=O)CCCC1=O (stereo not drawn) ?
Shiga inhibitor: 9; NS1 inh: 8%; CHX counter: -5; Pf growth 96h: -22%; Pf growth 48h: 1%; Sm TGR inh: inconclusive

How did CCC(=O)NC(Cc1ccccc1)c1nc2ccccc2[nH]1 (stereo not drawn) do in these assays?
Shiga inhibitor: 11; NS1 inh: 13%; CHX counter: 12; Pf growth 96h: -14%; Pf growth 48h: 8%; Sm TGR inh: 0%

What do the screens show for `C/C(Cn1nnc([N+](=O)[O-])n1)=N\NC(=O)c1ccccc1Cl`?
Shiga inhibitor: 27; NS1 inh: inconclusive; CHX counter: 22*; Pf growth 96h: 9.3µM*; Pf growth 48h: 7.4µM*; Sm TGR inh: -24%

What do the screens show for `O=C(Nc1ccc(CN2CCOCC2)cc1)c1ccccc1F`?
Shiga inhibitor: 92*; NS1 inh: 8%; CHX counter: 42*; Pf growth 96h: 417%; Pf growth 48h: 309%; Sm TGR inh: 7%

How did COc1cccc2c1Oc1cc([N+](=O)[O-])cc(N(C)C(C)=O)c1C=C2 do in these assays?
Shiga inhibitor: 0; NS1 inh: 1%; CHX counter: -2; Pf growth 96h: 12%; Pf growth 48h: -4%; Sm TGR inh: -1%

Results for CCOC(=O)N1CCN(C(=O)c2cc3n(n2)C(C(F)(F)F)CC(c2ccc4c(c2)OCO4)N3)CC1 (stereo not drawn) ?
Shiga inhibitor: -5; NS1 inh: -6%; CHX counter: -4; Pf growth 96h: inconclusive; Pf growth 48h: 13%; Sm TGR inh: 1%

What do the screens show for `COCCNC(=S)Nc1ccc2nsnc2c1`?
Shiga inhibitor: -19; NS1 inh: -3%; CHX counter: 16*; Pf growth 96h: 21%; Pf growth 48h: 36%; Sm TGR inh: inconclusive

What do the screens show for `Oc1cccc(Nc2ccccc2)c1`?
Pf growth 96h: -7%; Pf growth 48h: 39%; Sm TGR inh: 0%

Results for COc1cccc(OC)c1C(=O)Nc1c(C)n(C)n(-c2ccccc2)c1=O ?
Shiga inhibitor: 14; NS1 inh: 17%; CHX counter: -1; Pf growth 96h: 10µM*; Pf growth 48h: 5%; Sm TGR inh: -4%

Results for CCOC(=O)c1ccc(N2C(=O)c3n[nH]c(-c4cccs4)c3C2c2ccc(C(C)(C)C)cc2)cc1 (stereo not drawn) ?
Sm TGR inh: 1%

How did Cc1ccccc1C(=O)c1cccn1CC(=O)NCC1CCCO1 (stereo not drawn) do in these assays?
Shiga inhibitor: -23; NS1 inh: 0%; CHX counter: -1; Pf growth 96h: 10µM*; Pf growth 48h: -2%; Sm TGR inh: -17%

Results for Cc1ccc(C(=O)/C=C/c2c[nH]c3ccccc23)cc1 ?
Shiga inhibitor: 148*; NS1 inh: 13%; CHX counter: 52*; Pf growth 96h: 84%; Pf growth 48h: 127%; Sm TGR inh: -12%

How did Cc1nn2c(=O)c(NC(=O)c3ccc(F)cc3)cnc2s1 do in these assays?
Shiga inhibitor: 16; NS1 inh: 2%; CHX counter: -2; Pf growth 96h: 7%; Pf growth 48h: 21%; Sm TGR inh: -2%

How did Cc1ccccc1NC(=O)C1Cc2ccccc2CN1C(=O)c1ccco1 (stereo not drawn) do in these assays?
Shiga inhibitor: 77*; NS1 inh: 8%; CHX counter: 45*; Pf growth 96h: -27%; Pf growth 48h: -22%; Sm TGR inh: 11µM*

What do the screens show for `Cc1c(N=NC2=C(O)CC(C)(C)CC2=O)c(=O)n(-c2ccccc2)n1C`?
Shiga inhibitor: -13; NS1 inh: 1%; CHX counter: -1; Pf growth 96h: 2.1µM*; Pf growth 48h: -21%; Sm TGR inh: 13µM*

Results for COc1ccccc1N(Cc1cc(=O)[nH]c2ccccc12)C(=O)C(C)C ?
Shiga inhibitor: -6; NS1 inh: 6%; CHX counter: -3; Pf growth 96h: inconclusive; Pf growth 48h: inconclusive; Sm TGR inh: -16%

How did O=C(NC(=S)NCCN1CCOCC1)c1ccc(Cl)cc1Cl do in these assays?
Shiga inhibitor: 2; NS1 inh: 2%; CHX counter: 3; Pf growth 96h: inconclusive; Pf growth 48h: -1%; Sm TGR inh: 2%

What do the screens show for `CC(C)Oc1ccc(C(=O)NC2CCCCC2)cc1`?
Shiga inhibitor: 65; NS1 inh: 4%; CHX counter: 47*; Pf growth 48h: 127%; Sm TGR inh: -4%

Results for O=C(C1CCN(S(=O)(=O)c2cccs2)CC1)N1CCCC(C(F)(F)F)C1 (stereo not drawn) ?
Shiga inhibitor: 33; NS1 inh: 8%; CHX counter: 17*; Pf growth 96h: 276%; Pf growth 48h: -13%; Sm TGR inh: -34%

Results for Cc1nc(NC(=O)c2cc3c(s2)CCCCC3)sc1C(=O)N(C)C ?
Shiga inhibitor: 102*; NS1 inh: -67%; CHX counter: 21*; Pf growth 48h: 19%; Sm TGR inh: 5%

How did Cc1cc(C)c(S(=O)(=O)NCc2cccnc2)cc1C do in these assays?
Shiga inhibitor: -15; NS1 inh: 6%; CHX counter: -2; Pf growth 96h: 12µM*; Pf growth 48h: inconclusive; Sm TGR inh: 0%

How did CCOC(=O)c1ccc(N=c2scc(C)n2CC)cc1 do in these assays?
Shiga inhibitor: 80*; CHX counter: 40*; Pf growth 96h: 293%; Pf growth 48h: 197%; Sm TGR inh: -35%

How did CC(=O)Nc1ccc(C(=O)Nc2ccc(S(=O)(=O)N3CCCCC3)cc2)cc1 do in these assays?
Shiga inhibitor: -1; NS1 inh: 1%; CHX counter: -4; Pf growth 96h: 5%; Pf growth 48h: inconclusive; Sm TGR inh: -12%

What do the screens show for `Cn1c(SCc2ccccc2)nnc1-c1ccc(O)cc1`?
Shiga inhibitor: 66*; NS1 inh: 3%; CHX counter: 31*; Pf growth 96h: 21%; Pf growth 48h: 7%; Sm TGR inh: -6%

How did CCS(=O)(=O)c1ccc2oc(SCC(=O)NCCc3ccc(F)cc3)nc2c1 do in these assays?
Shiga inhibitor: 13; NS1 inh: -1%; CHX counter: 1; Pf growth 96h: 13%; Pf growth 48h: -20%; Sm TGR inh: 8%

What do the screens show for `CCOC(=O)c1scc(-c2ccc(C)cc2)c1S(=O)(=O)N1CCN(c2ccccc2)CC1`?
Sm TGR inh: 1%

What do the screens show for `CC(C)C(NC(=O)c1ccccc1)C(=O)OCc1cc([N+](=O)[O-])cc2c1OCOC2` (stereo not drawn)?
Shiga inhibitor: 18; NS1 inh: -17%; CHX counter: 0; Pf growth 96h: -18%; Pf growth 48h: -8%; Sm TGR inh: -4%
